MCF10A rereplic: inducers of DNA re-replication in MCF 10A breast cells. MCF 10A DNA re-replication, Hoechst nuclear intensity, 48 h. hit rate 2.9% among 350,000. Potency, µM (top dose mostly 46.1 µM), hits mostly activators; note: nearly all actives have a fitted effect of over 50% in size
SW480 rereplic: DNA re-replication induction in SW480 cells; SW480 DNA re-replication, Hoechst DNA content imaging, 48 h; Potency, µM (highest dose often 46.1 µM), most hits filed as activators; hit rate 1.8% among 340,000; note: nearly all actives have a fitted effect of over 55% in size
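Per well, 250 cells were exposed to pinned compound for 48 hr. Nuclear DNA was visualised with Hoechst (40 min, 37 C) and total object intensity recorded by fluorescence scanning.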
KB-3-1 tox: KB-3-1 parental cell cytotoxicity; KB-3-1 viability, CellTiter-Glo ATP luminescence, 72 h; Potency, µM (highest dose often 46.1 µM), hits mostly cytotoxic; hit rate 1.4% among 400,000; AID 1347075; note: nearly all actives have a fitted effect of over 60% in size
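Using CellTiter-Glo luminescence, growth of non-resistant KB-3-1 adenocarcinoma cells is assessed 72 h after pin-tool compound addition at 37 °C. Normalized responses across the concentration series yield fitted curves.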
KB-V1 cytotox: kills drug-selected multidrug resistant KB-V1 cells | KB-V1 MDR cells viability, CellTiter-Glo, 72 h | Potency, µM (top dose mostly 46.1 µM), most hits filed as cytotoxic | hit rate 3.4% among 400,000; note: nearly all actives have a fitted effect of over 60% in size
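Cells of the MDR subline KB-V1 are plated, dosed with compound at multiple concentrations, and incubated 72 h at 37 degrees C; CellTiter-Glo is then added and luminescence read after 10 min.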
PINK1 expr mod: modulators of PINK1 expression | PINK1 immunofluorescence, high-content cytometry, 24 h | Potency, µM (titrated, usually from 76.6 µM), hits mostly activators | hit rate 0.2% among 410,000 | AID 624263; active = well fitted activation curve with a large enough effect; inconclusive = small, poorly fitted or top-dose-only effect; cell line not stated here; note: nearly all actives have a fitted effect of over 65% in size
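Readout is PINK1 immunofluorescence, quantified alongside mitochondrial, cell and nuclear markers by laser-scanning microplate cytometry. Cells from a stable line were exposed to compound titrations (5 concentrations) for 24 hours, with CCCP controls.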
TSG101-PTAP inh: blocks PTAP/TSG101 interaction to inhibit HIV-1 budding | Fluorescence polarization, FITC-PTAP peptide / Tsg101 binding | AID 493005 | Potency, µM (titrated, usually from 115 µM), hits mostly inhibitors | Q99816 | 340,000 tested, under 10 active; active = well fitted inhibition curve with a large enough effect in the main read-out, with a control signal flat, not every such curve was filed as active; inconclusive = small, poorly fitted or top-dose-only effect, or effect the other way, or a change in a side signal; inactive = no such curve, though single readings can be large or run the other way
Target sequence (Q99816 whole entry, looked up): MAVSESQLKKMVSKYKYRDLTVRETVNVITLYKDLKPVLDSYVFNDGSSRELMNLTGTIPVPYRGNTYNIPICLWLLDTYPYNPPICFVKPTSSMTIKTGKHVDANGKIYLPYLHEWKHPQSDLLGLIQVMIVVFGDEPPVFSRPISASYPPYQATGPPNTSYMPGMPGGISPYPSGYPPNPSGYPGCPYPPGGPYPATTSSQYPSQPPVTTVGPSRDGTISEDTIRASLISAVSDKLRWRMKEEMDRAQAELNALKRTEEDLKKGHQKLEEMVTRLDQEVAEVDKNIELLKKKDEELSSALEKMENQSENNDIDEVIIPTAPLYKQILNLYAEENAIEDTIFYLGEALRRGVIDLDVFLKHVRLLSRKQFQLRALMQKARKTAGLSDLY
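Fluorescence polarization binding of Tsg101 binding domain (10 uM final) to FITC-labeled PTAP peptide (50 nM final) in HEPES pH 7.5 buffer with NaCl, Tween 20, EDTA, TCEP. Compounds added before peptide; binding 20 min at RT.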
Numbers stand for hits; – = inactive; ? = inconclusive; · = no result given; [ ] = remark or other dose. Rows were chosen to be rich in hits. Some 6.8% of all compounds tested hit in one or more screens of this group. Unless noted, calls come from the whole dose curve; as a rule, active = well fitted curve in the direction sought with a large enough effect; inconclusive = small, poorly fitted or top-dose-only effect, or another doubt; inactive = no such curve, though single readings can be large; an effect the other way counts as inactive or inconclusive.

SMILES | MCF10A rereplic | SW480 rereplic | KB-3-1 tox | KB-V1 cytotox | PINK1 expr mod | TSG101-PTAP inh
O=C(c1ccc(Cn2c(=S)[nH]c3cc4c(cc3c2=O)OCO4)cc1)N1CCN(c2ccccc2)CC1 | – | – | – | – | – | –
Cn1c(CSc2nc3ccc(Br)cc3[nH]2)nc2ccccc21 | – | – | – | – | · | –
O=C(Nc1ccccc1C(=O)N1CCCC1)c1cccc(S(=O)(=O)N2CCCCCC2)c1 | – | –[9.22 µM] | – | – | – | –
CC1CCN(S(=O)(=O)c2ccc(NC(=O)Cn3nnc(-c4ccccc4)n3)cc2)CC1 | ? | – | ? | 15µM | – | –
N#Cc1ccc(OCC(O)CN2CCN(CC(O)COc3ccc(C#N)cc3)CC2)cc1 (stereo unspecified) | – | – | – | ? | – | –
CCOC(=O)N1CCN(C(=O)c2ccc(N(Cc3ccc(Cl)cc3)S(C)(=O)=O)cc2)CC1 | – | – | – | – | – | –
Cc1ccc(N(CC(=O)NCC(O)c2ccccc2)S(=O)(=O)c2ccc(C)cc2)cc1 (stereo unspecified) | – | – | – | – | – | –
COCCn1c(=S)[nH]c2cc(C(=O)N3CCN(Cc4ccc5c(c4)OCO5)CC3)ccc2c1=O | ? | ? | 4.1µM | 2.6µM | – | –
Cc1ccc(Cn2ccc(NC(=O)c3cc(-c4cccc(Cl)c4)on3)n2)cc1 | ? | – | – | 15µM | – | –
CCOc1ccc(NC(=O)CSc2nnc(C3CC3)n2C2CC2)cc1 | – | – | – | 13µM | – | –
c1ccc(C2=NN(c3ccccc3)C(c3ccco3)C2)cc1 (stereo unspecified) | ? | ? | ? | ? | – | –
CC(Sc1ncnc2sccc12)C(=O)Nc1ccc(S(=O)(=O)N2CCOCC2)cc1 (stereo unspecified) | – | – | – | 23.1µM | – | –
C(=N\Nc1nc2ccccc2[nH]1)/c1ccc2c(c1)OCCO2 | – | – | ? | – | – | –
COc1ccc(OC)c(CNCc2c(C(=O)O)n(Cc3cccc(F)c3)c3cc(OC)ccc23)c1 | · | · | – | – | – | ·
COc1cc(NC(=O)CN2CCN(c3ccc(F)cc3)CC2)cc(OC)c1 | · | · | – | – | – | ·
CCOc1ccc(C(=O)NCC(c2cccs2)N(C)C)cc1OCC (stereo unspecified) | – | – | – | 23µM | – | –
COc1ccccc1NC(=O)CN1CCN(Cc2ccccc2)CC1 | – | – | – | 10.3µM | – | –
Cc1ccc2nc(-c3sc4nc(C)ccc4c3N)[nH]c2c1 | 16µM | ? | – | – | – | –
CCCc1cc(=O)[nH]c(SCc2cc(C(=O)OC)c(C)o2)n1 | – | – | – | – | – | –
CCc1ccc2nc(N3C(=O)C(O)=C(C(=O)c4ccco4)C3c3cccs3)sc2c1 (stereo unspecified) | 15µM | – | ? | 5.8µM | – | –
CCCCCCC1(C)NC(c2ccc3c(c2)OCO3)=CC(c2cc(Br)ccc2O)N1 (stereo unspecified) | · | · | · | · | – | ·
COc1ccc(-n2ncc(Cl)c(Cl)c2=O)cc1 | 0.82µM | – | 5.2µM | ? | – | –
O=[N+]([O-])c1nc2ccccc2[nH]1 | – | – | ? | 18µM | – | –
Cc1nc2ccccc2n1CC(O)COC1CCCCC1 (stereo unspecified) | – | – | – | 16.4µM | – | –
CC(C)(C)C(=O)Nc1cc(-c2cccc(Br)c2)nn1-c1ccccc1 | · | · | – | – | – | ·
SMILES | MCF10A rereplic | SW480 rereplic | KB-3-1 tox | KB-V1 cytotox | PINK1 expr mod | TSG101-PTAP inh
O=C(c1cc2nc(-c3ccccc3)cc(-c3ccccc3)n2n1)N1CCN(C(=O)c2ccco2)CC1 | ? | – | ? | 20.6µM | – | –
O=C(C[C@@H]1C[C@@H]2c3cc(NS(=O)(=O)c4ccc(F)cc4)ccc3O[C@@H]2[C@H](CO)O1)NCc1ccc(Oc2ccccc2)cc1 | · | · | – | – | – | ·
O=C(COc1cccnc1[N+](=O)[O-])N1CCc2ccccc21 | – | – | – | – | – | –
COc1cccc(Cn2c(-c3nonc3NC(C)=O)nc3ccccc32)c1 | · | · | · | · | – | ·
Cc1ccc(S(=O)(=O)NCCCN(C)C)cc1 | – | – | – | – | – | –
Cc1ccc(NC(=O)CSc2nccn2-c2ccccc2)cc1 | · | · | – | – | – | ·
Cc1cccc(CNC(=O)C2CCN(S(=O)(=O)c3ccc4c(c3)CCCN4C(=O)C3CCC3)CC2)c1 | · | · | ? | – | – | ·
Cn1c(/C(C#N)=C/c2ccncc2)nc2ccccc21 | ? | 18.4µM | – | – | – | –
C#CCSc1nc(Cc2ccc(Cl)cc2)nc2ccccc12 | ? | – | – | 16µM | – | –
FC(F)(F)c1ccc(CN2C[C@@H]3C(c4ccc(Cl)nc4)C4(c5cccnc5)CC3(C4)[C@H]2c2ccccc2)cc1 (stereo partly specified) | – | – | 15µM | ? | ? | –
O=C(c1ccc(Cn2c(=S)[nH]c3ccc(Br)cc3c2=O)cc1)N1CCN(C2CCCCC2)CC1 | ? | ? | ? | 18.4µM | – | –
COc1ccc(NC(=S)c2ccncc2)cc1 | – | ? | ? | 18µM | – | –
Cc1csc2nc(O)c(C(=O)NCCCN3CCCC3=O)c(=O)n12 | – | – | – | 18µM | – | –
Cn1cccc1/C=N/NC(=O)c1cc(-c2cccs2)nc2ccccc12 | 5.8µM | 15µM | 7.3µM | 6.5µM | – | –
COc1ccccc1NC(=O)N(Cc1ccco1)Cc1cc2ccc(C)c(C)c2[nH]c1=O | 7.3µM | 18µM | 5.8µM | 5.8µM | – | –
Cc1ccc(Nc2cc(C)nn2-c2nc(C)cc(C)n2)cc1 | ? | – | ? | – | – | –
O=C1CCCC[C@@H](O)[C@H](O)C[C@H](c2ccccc2)O1 | · | · | – | – | – | ·
Fc1ccc(-c2csc(Nc3ccccn3)n2)c(F)c1 | ? | – | 18.4µM | ? | – | –
CC(O)(COc1ccccc1)c1ccc2c(c1)CN(Cc1cccc3ncccc13)CCO2 (stereo unspecified) | · | · | · | · | – | ·
CC12CCC(=O)N1C(C(=O)N1CCN(c3ccc([N+](=O)[O-])cc3)CC1)CS2 (stereo unspecified) | – | – | – | 18µM | – | –
COc1ccc(CCNC(=O)c2ccc3c(c2)N(Cc2c(F)cccc2Cl)C(=O)CS3)cc1OC | · | · | – | – | – | ·
CC1(C)SC(=S)N(/N=C/c2ccccc2)C1N(O)C(=O)Nc1ccc([N+](=O)[O-])cc1 (stereo unspecified) | – | – | ? | – | 32µM | –
Cc1ccc2[nH]c3c(c2c1)CN(C(=O)CN1CCN(c2cccc(C)c2C)CC1)CC3 | ? | ? | ? | 21µM | – | –
O=C(NCc1ccccc1)c1cccc(NC(=O)c2ccccc2)c1 | – | –[9.22 µM] | 23.1µM | – | – | –
